Results reported in PubChem BioAssay.
Activity calls are given as the source filed them.

What was measured:
[1] = E. coli DRC41 culture turbidity changes, primary screen, E. coli filamentation inducer project, strain DRC41, OD650, 48 h (AID 1152);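 note: E. coli MC1000 strain DRC41 lacking acrAB efflux pump and sulA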; details: E. coli DRC41 (acrAB sulA), higher = more signal, called active from +8 up or from −8 down
[2] = small-molecule binders of probe aLefty1, primary screen, biochemical, small-molecule microarray, 635/667 nm fluorescence (AID 1153); details: higher = more signal;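 note: score merges spot fluorescence with signal-to-noise ratio from the scanned slide images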
[3] = PSAC antagonists in infected red cells, primary screen, cell-based, P. falciparum Indochina, OD700, 1 h (AID 1154); details: P. falciparum Indochina infected RBC osmotic lysis, higher = more signal, called active from +8 up or from −8 down
[4] = PSAC antagonists in infected red cells, primary screen, cell-based, P. falciparum Indochina, OD700, 2 h (AID 1155);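 note: lysis reports solute entry through the parasite surface anion channel PSAC; channel blockers reduce lysis of infected cells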; details: P. falciparum Indochina infected erythrocytes, osmotic lysis OD700; higher = more signal, called active from +8 up or from −8 down
[5] = osmotic lysis modulators in infected erythrocytes, primary screen, PSAC antagonist project, cell-based, P. falciparum Indochina, OD700, 3 h (AID 1156); details: higher = more signal, called active from +8 up or from −8 down
[6] = PSAC antagonists in infected red cells, primary screen, cell-based, P. falciparum Indochina, OD700, 18 h (AID 1157); details: P. falciparum Indochina infected erythrocytes, osmotic lysis OD700, 18 h; higher = more signal, called active from +8 up or from −8 down
[7] = modulators of S6 phosphorylation in cells, primary screen, cell-based, A549, cytoblot, luminescence, serum-stimulated (AID 1158); details: A549 phospho-S6 cytoblot, 5 h, higher = more signal;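 note: serum-stimulated A549 lung adenocarcinoma cells; signal is phosphorylated S6 detected by cytoblot immunostaining with HRP secondary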
[8] = target: NADPH oxidase 2 (Homo sapiens) (UniProt P04839); experiment: NOX2-dependent H2O2 signal modulators, primary screen, NOX inhibitor project, cell-based, HEK293-NOX2, PMA-stimulated, Amplex Red fluorescence (AID 1159); details: 45 min, higher = more signal, called active from +8 up or from −8 down; note: test concentration not given here
Sequence of NADPH oxidase 2 (Homo sapiens) (P04839 whole entry, looked up): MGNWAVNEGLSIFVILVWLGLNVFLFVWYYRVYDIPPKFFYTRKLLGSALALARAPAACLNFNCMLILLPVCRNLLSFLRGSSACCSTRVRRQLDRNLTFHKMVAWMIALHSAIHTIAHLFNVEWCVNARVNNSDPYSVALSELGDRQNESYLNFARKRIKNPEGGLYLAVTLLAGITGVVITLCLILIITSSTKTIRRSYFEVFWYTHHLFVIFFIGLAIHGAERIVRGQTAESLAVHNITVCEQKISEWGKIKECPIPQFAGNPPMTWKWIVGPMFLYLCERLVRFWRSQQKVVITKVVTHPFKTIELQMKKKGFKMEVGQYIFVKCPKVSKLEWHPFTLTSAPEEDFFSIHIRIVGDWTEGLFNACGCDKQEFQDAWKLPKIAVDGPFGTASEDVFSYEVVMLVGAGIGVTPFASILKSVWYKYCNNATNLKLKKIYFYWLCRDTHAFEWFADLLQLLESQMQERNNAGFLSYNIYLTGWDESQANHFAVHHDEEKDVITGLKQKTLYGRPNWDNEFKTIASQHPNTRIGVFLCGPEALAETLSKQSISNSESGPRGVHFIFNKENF

[9] = target: NADPH oxidase 4 (Homo sapiens) (UniProt Q9NPH5); experiment: NOX4-dependent H2O2 signal modulators, primary screen, NOX inhibitor project, cell-based, HEK293-NOX4, tetracycline-induced, Amplex Red fluorescence (AID 1160); details: 45 min, higher = more signal, called active from +8 up or from −8 down
Sequence of NADPH oxidase 4 (Homo sapiens) (Q9NPH5 whole entry, looked up): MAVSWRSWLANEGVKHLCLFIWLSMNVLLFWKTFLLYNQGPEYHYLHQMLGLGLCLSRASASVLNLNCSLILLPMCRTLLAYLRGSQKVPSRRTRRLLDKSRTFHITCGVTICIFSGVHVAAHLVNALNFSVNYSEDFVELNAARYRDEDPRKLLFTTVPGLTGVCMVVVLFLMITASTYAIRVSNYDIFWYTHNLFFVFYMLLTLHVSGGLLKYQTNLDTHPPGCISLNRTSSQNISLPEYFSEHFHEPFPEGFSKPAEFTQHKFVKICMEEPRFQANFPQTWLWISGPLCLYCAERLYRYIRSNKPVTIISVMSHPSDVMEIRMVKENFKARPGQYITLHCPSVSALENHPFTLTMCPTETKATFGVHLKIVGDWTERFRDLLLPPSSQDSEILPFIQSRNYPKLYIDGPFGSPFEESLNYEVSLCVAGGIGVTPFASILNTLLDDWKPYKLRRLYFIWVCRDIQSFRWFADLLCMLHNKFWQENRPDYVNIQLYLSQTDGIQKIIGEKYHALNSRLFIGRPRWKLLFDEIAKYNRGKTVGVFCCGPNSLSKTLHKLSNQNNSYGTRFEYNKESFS

[10] = target: NADPH oxidase 5 (Homo sapiens) (UniProt Q96PH1); experiment: NOX5-dependent H2O2 signal modulators, primary screen, NOX inhibitor project, cell-based, HEK293-NOX5, Amplex Red fluorescence (AID 1161); details: HEK293-NOX5, ionomycin, 45 min, higher = more signal
Sequence of NADPH oxidase 5 (Homo sapiens) (Q96PH1 whole entry, looked up): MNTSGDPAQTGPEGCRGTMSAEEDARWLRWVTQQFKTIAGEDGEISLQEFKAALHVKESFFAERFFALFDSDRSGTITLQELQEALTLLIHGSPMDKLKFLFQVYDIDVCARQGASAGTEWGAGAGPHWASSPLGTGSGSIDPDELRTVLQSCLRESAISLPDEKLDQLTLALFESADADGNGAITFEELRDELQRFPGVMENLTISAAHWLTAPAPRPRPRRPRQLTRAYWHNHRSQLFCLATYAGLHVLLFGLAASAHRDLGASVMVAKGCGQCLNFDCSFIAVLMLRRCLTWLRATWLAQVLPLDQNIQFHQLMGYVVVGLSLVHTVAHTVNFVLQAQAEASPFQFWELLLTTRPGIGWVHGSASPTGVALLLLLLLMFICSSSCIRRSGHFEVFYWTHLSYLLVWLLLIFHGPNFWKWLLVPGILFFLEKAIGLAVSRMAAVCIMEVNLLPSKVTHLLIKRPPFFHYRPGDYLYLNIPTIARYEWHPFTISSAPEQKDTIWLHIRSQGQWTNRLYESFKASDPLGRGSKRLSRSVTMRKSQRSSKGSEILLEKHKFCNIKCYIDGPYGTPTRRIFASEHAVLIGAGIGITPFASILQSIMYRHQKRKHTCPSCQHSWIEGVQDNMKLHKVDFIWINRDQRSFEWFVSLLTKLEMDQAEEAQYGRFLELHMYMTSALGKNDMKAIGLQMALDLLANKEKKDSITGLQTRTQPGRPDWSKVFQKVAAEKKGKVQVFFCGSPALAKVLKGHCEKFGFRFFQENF

| SMILES | z-score [1] | composite z-score [2] | z-score [3] | z-score [4] | z-score [5] | z-score [6] | z-score [7] | z-score [8] | z-score [9] | z-score [10] |
| --- | --- | --- | --- | --- | --- | --- | --- | --- | --- | --- |
| COC(=O)C(CC#Cc1ccc2c(c1)[C@]1(C(=O)N2)[C@H](c2ccccc2OCCO)N2[C@H](c3ccccc3)[C@H](c3ccccc3)OC(=O)[C@H]2[C@@H]1C(=O)NC[C@H](O)c1ccccc1)C(=O)OC | 0.345 (inactive) | 0.964 | 2.45 (inactive) | 1.18 (inactive) | 0.984 (inactive) | 0.957 (inactive) | 1.54 | 1.63 (inactive) | 1.03 (inactive) | 1.34 |
| CC(C)N1C(=O)c2ccccc2[C@@H](C(=O)NC2CC2)[C@@H]1c1ccc(CO)cc1 | 0.258 (inactive) | 0.007 | 2.06 (inactive) | -0.0507 (inactive) | -0.0836 (inactive) | -0.307 (inactive) | 0.167 | 0.393 (inactive) | 0.708 (inactive) | 0.442 |
| CCOC(=O)[C@H]1[C@@H]2C(=O)N3CCC[C@H]3[C@H](O[Si](C(C)C)(C(C)C)C(C)C)[C@H]2C=C2CCN(S(=O)(=O)c3ccc(C)cc3)C[C@H]21 | -1.12 (inactive) | -0.202 | 5.55 (inactive) | 1.24 (inactive) | 0.216 (inactive) | 1.02 (inactive) | 0.582 | 0.163 (inactive) | -0.264 (inactive) | 1.69 |
| CN(C)c1ccc(C(O)C2C=CC3C(=O)N(c4ccccc4)C(=O)C3N2Nc2ccc([N+](=O)[O-])cc2)cc1 (stereo not given) | -1.16 (inactive) | 0.388 | 4.9 (inactive) | 1.16 (inactive) | 1.69 (inactive) | 0.73 (inactive) | -0.503 | -1.95 (inactive) | -4.56 (inactive) | -4.69 |
| CC(C)C(=C=CC[C@H](O)c1cccc(OCCO)c1)C[C@H](O)c1cc(Cl)cc(Cl)c1O | 0.321 (inactive) | 0.0999 | 14.5 (active) | 2.25 (inactive) | 0.667 (inactive) | 0.847 (inactive) | 1.53 | -1.01 (inactive) | -0.881 (inactive) | -1.83 |
| O=C1NC(=O)C2C1C=CC(C(O)c1c(F)cccc1Cl)N2Nc1ccc(Cl)cc1Cl (stereo not given) | -3.86 (inactive) | 0.501 | 3.9 (inactive) | 0.914 (inactive) | -0.87 (inactive) | 1.17 (inactive) | -1.27 | 0.295 (inactive) | -5.4 (inactive) | -2.57 |
| CCOC(=O)C1CCCCN1 (stereo not given) | -0.641 (inactive) | 1.08 | -0.536 (inactive) | 0.0175 (inactive) | -0.965 (inactive) | 0.0086 (inactive) | -0.0896 | 0.0494 (inactive) | 0.0488 (inactive) | -0.117 |
| CCCC[C@@H]1C[C@H]1[C@@H](NC(=O)c1ccccc1)c1ccc(C(F)(F)F)cc1 | -0.903 (inactive) | 0.361 | -0.512 (inactive) | 0.0991 (inactive) | 0.162 (inactive) | 0.739 (inactive) | -0.295 | -0.3 (inactive) | -0.742 (inactive) | 0.689 |
| COCCOC(=O)N1C(=O)[C@@]2(c3cc(C#CCCO)ccc31)[C@H](C(=O)Nc1nc3ccccc3s1)[C@H]1C(=O)O[C@H](c3ccccc3)[C@H](c3ccccc3)N1[C@@H]2c1ccccc1OCCO | -0.348 (inactive) | 1.28 | 5.19 (inactive) | 1.86 (inactive) | 0.286 (inactive) | 1.36 (inactive) | -0.331 | 1.89 (inactive) | -0.9 (inactive) | 0.501 |
| O=C(CS)NCCCCCNC(=O)[C@@H]1C[C@@H]2C(=O)N3CCC[C@H]3C(=O)N2[C@@H]1c1cccc(OCCO)c1 | -1.26 (inactive) | -0.781 | 2.76 (inactive) | 0.465 (inactive) | -0.87 (inactive) | 0.277 (inactive) | -0.645 | 1.97 (inactive) | 0.231 (inactive) | -0.232 |
| COC(=O)c1c2oc(c1C(=O)OC)C(=O)N(C)Cc1cn(nn1)C[C@H](Cc1ccccc1)NC(=O)N[C@H](CO)CC2 | -0.878 (inactive) | -0.0954 | 0.965 (inactive) | 0.308 (inactive) | -0.119 (inactive) | 0.728 (inactive) | -0.638 | 0.0368 (inactive) | 0.338 (inactive) | 0.282 |
| CC(CO)N1C(=O)[C@@H]2[C@H]3C(=O)OCC=C[C@H]3OC23C=CCN(Cc2ccccc2)C(=O)[C@@H]13 (stereo not given in full) | 2.36 (inactive) | -0.191 | 0.116 (inactive) | -1.05 (inactive) | -0.355 (inactive) | -1.39 (inactive) | 0.473 | 0.991 (inactive) | 0.662 (inactive) | 1.49 |
| COC(=O)c1ccc([C@H](NC(=O)c2ccco2)[C@]2(C)C[C@H]2C2CCCCC2)cc1 | -2.39 (inactive) | 0.527 | 16.4 (active) | 2.52 (inactive) | 1.33 (inactive) | 1.3 (inactive) | -0.357 | -0.803 (inactive) | -2.56 (inactive) | 0.289 |
| C=CCN1Cc2ccccc2[C@H]2OC(c3ccc(OCCCO)cc3)=N[C@@]2(CC=C)C1=O | 0.831 (inactive) | 0.692 | 29.9 (active) | 25.7 (active) | 1.97 (inactive) | 6.4 (inactive) | 0.0524 | -1.66 (inactive) | 0.367 (inactive) | 0.034 |
| NCCCCCCNC(=O)[C@@H]1C[C@@H]2C(=O)N[C@@H](CCCCN)C(=O)N2[C@@H]1c1cccc(OCCO)c1 | 0.68 (inactive) | 0.784 | 3.51 (inactive) | 0.289 (inactive) | -0.147 (inactive) | 0.472 (inactive) | -0.447 | 0.937 (inactive) | 1.02 (inactive) | 1.01 |
| COC(=O)[C@@]1(Cc2ccc(F)cc2)[C@H]2c3cc(C(=O)N4CCCC4)n(CCN4CNCC4=O)c3C[C@H]2CN1C(=O)c1ccccc1 | -1.59 (inactive) | 0.497 | 1.85 (inactive) | 0.811 (inactive) | 2.24 (inactive) | 0.937 (inactive) | 1 | 0.821 (inactive) | -0.489 (inactive) | -5.26 |
| COC(=O)[C@@]1(Cc2ccc(OC)cc2)[C@@H]2C(=CC(=O)[C@H]2CC(=O)C(=O)N(C)C)CN1C(=O)c1ccccc1 | -2.06 (inactive) | 0.485 | 2.07 (inactive) | 0.584 (inactive) | 0.481 (inactive) | 1.38 (inactive) | 0.808 | -0.192 (inactive) | 1.39 (inactive) | 1.32 |
| O=c1n(-c2ccccc2)c(=O)n2n1CC(COc1ccccc1)=C([C@H](O)CCc1ccccc1)[C@@H]2CO | 2.63 (inactive) | -0.315 | 16.8 (active) | 0.497 (inactive) | 0.076 (inactive) | -1.51 (inactive) | 1.02 | -0.878 (inactive) | -0.265 (inactive) | -0.682 |
| COc1ccc([Si](C)(C)[C@@H]2[C@@H](CCO)O[C@]3(C(=O)N(Cc4ccc(N5CCCCC5=O)cc4)c4ccccc43)[C@H]2C)cc1 | 0.968 (inactive) | 0.145 | 26 (active) | 21.8 (active) | 0.892 (inactive) | 2.63 (inactive) | 0.703 | 0.381 (inactive) | 0.706 (inactive) | 2.1 |
| COc1ccc(CCN2C(=O)[C@@]3(Cc4ccccc42)c2ccccc2C(=O)N(Cc2ccccc2OC)[C@H]3c2ccc(CO)cc2)cc1 | 2.06 (inactive) | 0.595 | 1.96 (inactive) | -0.373 (inactive) | -0.217 (inactive) | -1.29 (inactive) | 3.17 | 0.348 (inactive) | -0.797 (inactive) | 0.327 |
| O=C1O[C@@H](c2ccccc2)[C@@H](c2ccccc2)N2[C@@H](c3ccccc3OCCO)[C@]3(C(=O)Nc4ccc(C#CCCO)cc43)[C@@H](C(=O)N3CCCCCCC3)[C@H]12 | -0.723 (inactive) | 3.18 | 1.01 (inactive) | 0.83 (inactive) | 0.352 (inactive) | 0.49 (inactive) | -0.544 | 1.02 (inactive) | 0.486 (inactive) | 1.69 |
| COCCOC(=O)N1C(=O)[C@@]2(c3cc(C#CC4=CCCCC4)ccc31)[C@H](c1ccccc1OCCO)N1[C@H](c3ccccc3)[C@H](c3ccccc3)OC(=O)[C@H]1[C@@H]2C(=O)N1CCCCCCC1 | -1.05 (inactive) | -0.999 | -0.606 (inactive) | 1.1 (inactive) | -0.56 (inactive) | 0.442 (inactive) | -0.56 | 0.962 (inactive) | -1.22 (inactive) | 0.545 |
| C=CCN1C(=O)[C@@]2(CCS(=O)(=O)c3ccccc3)N=C(c3ccc(OCCCO)cc3)O[C@H]2c2ccccc21 | -0.135 (inactive) | 0.235 | 29.9 (active) | 25.2 (active) | 1.73 (inactive) | 6.35 (inactive) | 1.06 | -1.42 (inactive) | 1.35 (inactive) | -0.428 |
| O=C1OCC=C[C@H]2OC34C=CCN(Cn5nnc6ccccc65)C(=O)[C@H]3N(CCCO)C(=O)[C@@H]4[C@@H]12 (stereo not given in full) | 1.54 (inactive) | 0.0861 | 0.243 (inactive) | -1.01 (inactive) | 1.24 (inactive) | -0.602 (inactive) | 0.277 | 0.847 (inactive) | -1.42 (inactive) | 0.1 |
| O=C1NC(=O)C2C1C=CC(C(O)CCc1ccccc1)N2Nc1ccc(Cl)cc1Cl (stereo not given) | -1.34 (inactive) | -0.0162 | 2.28 (inactive) | 1.31 (inactive) | 0.0675 (inactive) | 1.05 (inactive) | -1.01 | -0.22 (inactive) | -5.55 (inactive) | -0.709 |
| CCCCO[C@H]1C[C@H]2C(I)=C[C@@H]1C(=O)[C@]21CO1 | -1.55 (inactive) | -0.369 | -0.0445 (inactive) | 0.18 (inactive) | -0.163 (inactive) | -0.16 (inactive) | -0.408 | 0.0778 (inactive) | 0.609 (inactive) | -0.383 |
